# Experimental data: PubChem BioAssay (EPA / NIEHS)
# Inconclusive results are not listed. Activity calls are given as the source filed them. The calls were made as follows, unless noted: active = hit-call score of the fitted dose curve at least 0.9, where 1 is the maximum; inconclusive = response in the unintended direction; inactive = score below 0.9.
# Experiments:
# [1] = Tanguay_ZF_120hpf_TR_legacy: (Legacy) Oregon State University Tanguay Lab 120 Hour Post-fertilization zebrafish Assay for Touch Response (AID 2283667)
# In short: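 Binary touch-response endpoint in larvae at 120 hpf after static waterborne exposure from embryo stage (28°C, 0.64% DMSO vehicle, 5 uM trimethyltin chloride as positive control); embryos dead at 24 or 120 hpf excluded; fitted as gain versus DMSO.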
# [2] = CCTE_Padilla_ZF_144hpf_TERATOSCORE: (Legacy) CCTE's 144 Hour Post-fertilization zebrafish Assay Teratoscore, Padilla Lab (AID 2283679; active = hit-call score of the fitted dose curve at least 0.9, where 1 is the maximum; inactive = score below 0.9;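 also: zebrafish embryos with chorions exposed by immersion from 6-8 hpf to 5 dpf with daily renewal; teratogenicity score from eye scoring of death hatching and malformations at 144 hpf; higher score means more developmental defects relative to DMSO baseline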)
# In short: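 Larvae scored by eye at 144 hpf for death, hatching and malformations after a day in clean Hanks'. Before that, daily-renewed exposure at 80 uM (0.4% DMSO, 26C) from roughly 6-8 hpf through 5 dpf, 4 embryos per chemical.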
# [3] = CEETOX_H295R_MTT_cell_viability: Viability Assessment in the CeeTox HT-H295R MTT Assay (AID 2283718; active = hit-call score of the fitted dose curve at least 0.9, where 1 is the maximum; inactive = score below 0.9;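 as to AC50: curve fitted both ways so AC50 may mark viability loss or gain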)
# In short: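 MTT reduction (0.5 mg/ml, 4 h at 37 C; absorbance at 570 and 650 nm) gave viability as background-corrected percent change versus controls. H295R cells had 48 h forskolin (10 uM) prestimulation, then 48 h chemical exposure at 0.1% DMSO.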
# [4] = STM_H9_OrnithineISnorm_perc: Stemina devTOX quickPredict H9 human embryonic stem cell (hESC)-based Assay for Ornithine (ORN) Metabolite Biomarker, Normalized (AID 2283712; active = hit-call score of the fitted dose curve at least 0.9, where 1 is the maximum; inactive = score below 0.9;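 also: ornithine released into spent medium during last day measured by mass spectrometry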)
# In short: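 Ornithine secreted by H9 hESCs after 72h compound treatment (daily media/compound renewal) was quantified in final-day media by UPLC-HRMS. Values are isotope-standard-normalized, expressed relative to 0.1% DMSO, fitted in positive direction.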
# [5] = STM_H9_CystineISnorm_perc: Stemina devTOX quickPredict H9 human embryonic stem cell (hESC)-based Assay for Cystine (CYSS) Metabolite Biomarker, Normalized (AID 2283713; active = hit-call score of the fitted dose curve at least 0.9, where 1 is the maximum; inactive = score below 0.9)
# In short: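 Cells are held undifferentiated and treated for 72h, receiving fresh medium with compound every 24h. Cystine secreted during the final day is quantified by UPLC-HRMS against a labeled spike-in, then expressed relative to the DMSO vehicle median.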
# [6] = Tanguay_ZF_120hpf_ActivityScore_legacy: (Legacy) Oregon State University Tanguay Lab 120 Hour Post-fertilization zebrafish Assay Score for Activity (AID 2283742);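 as to AC50: dechorionated Tropical 5D wild-type zebrafish embryos held singly per well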
# In short: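 Binary scoring of mortality and morphology by brightfield at 24 and 120 hpf, summarised into one activity score from 18 components relative to DMSO. Wild-type Tropical 5D zebrafish, chorion removed at 4 hpf, static exposure 6–120 hpf, 28 °C.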
# [7] = ArunA_CellTiter_hNC: Viability Assessment in the ArunA Biomedical's Oris Neural Crest (hNC) Cell Migration Assay (AID 2283752)
# In short: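 Seed 60,000 hNC cells per well onto Matrigel in basal growth medium containing LIF and bFGF. Incubate 16 h at 37C. Replace with test medium containing chemical for 72 h, then assess viability by CellTiter Aqueous One.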
# [8] = ArunA_Migration_hNC: ArunA Biomedical's Oris Neural Crest (hNC) Cell Migration Assay (AID 2283755)
# In short: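 Calcein-AM fluorescence (ex494 nm/em 517 nm) in the stopper-defined detection zone quantifies migration of hNC cells after 72 h chemical exposure; 60,000 cells/well plated on Matrigel with LIF and bFGF, 16 h pre-incubation. DMSO baseline.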
# [9] = ArunA_NOG_NucleusCount: ArunA Biomedical's Neurite Outgrowth (NOG) Assay for Nucleus Count (AID 2283756)
# In short: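 Viable neuron count, from Hoechst nuclei passing size and intensity gates, imaged at 20x on differentiated H9-derived human neurons. Exposure lasted 48 h from seeding; activity was scored relative to DMSO.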
# [10] = STM_H9_OrnCyssISnorm_ratio: Stemina devTOX quickPredict H9 human embryonic stem cell (hESC)-based Assay for Ornithine (ORN):Cystine (CYSS) Ratio (AID 2283714)
# In short: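 Ratio of internal-standard-normalized ornithine to cystine, measured by UPLC-HRMS in spent media from the last 24 h. H9 cells kept pluripotent, dosed 72 h with daily media and compound renewal; DMSO 0.1% serves as baseline.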
# [11] = ArunA_NOG_NeuriteLength: ArunA Biomedical's Neurite Outgrowth (NOG) Assay for Neurite Length (AID 2283757)
# In short: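 Total neurite length per neuron, from traced βIII-tubulin-labelled processes longer than 10 um on viable Hoechst-gated cells, was scored as decrease from DMSO. Cells were hESC (H9)-derived neurons given 48 h chemical exposure immediately after seeding.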
# [12] = ArunA_NOG_NeuritesPerNeuron: ArunA Biomedical's Neurite Outgrowth (NOG) Assay for Neurites Per Neuron (AID 2283758)
# In short: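 Differentiated human H9-derived neurons exposed to chemicals for 48 h from seeding, then stained with Hoechst and βIII-tubulin/DyLight 488. Automated imaging counted neurites (processes >10 um) per valid neuron; loss of signal versus DMSO scored.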
smiles,measurement,setting,value
CCCCC(CC)C(=O)OCCOCCOCCOC(=O)C(CC)CCCC (configuration not stated),outcome,[1],inactive
same,AC50,[2],4.5 µM (active)
same,outcome,[3],inactive
CCCCCCCCCC,outcome,[1],inactive
same,outcome,[4],inactive
same,outcome,[5],inactive
same,outcome,[6],inactive
same,outcome,[7],inactive
same,outcome,[8],inactive
same,outcome,[9],inactive
COCc1nnc(-c2ccc[n+]([O-])c2)n1-c1c(Cl)c(Cl)cc2[nH]c(=O)c(=O)[nH]c12,outcome,[1],inactive
same,outcome,[6],inactive
Cc1ncc([C@@H](CCCCCCc2ccc3c(n2)NCCC3)CC(=O)O)cn1,outcome,[1],inactive
same,outcome,[4],inactive
same,AC50,[5],0.0101 µM (active)
same,AC50,[10],0.0104 µM (active)
same,outcome,[3],inactive
CCCCCCCC/C=C\CCCCCCCC(=O)OC[C@@H](O)[C@H]1OC[C@H](O)[C@H]1O,outcome,[1],inactive
same,outcome,[6],inactive
OCCNCCO,outcome,[1],inactive
same,outcome,[4],inactive
same,AC50,[5],22.2 µM (active)
same,AC50,[10],14 µM (active)
same,outcome,[6],inactive
same,outcome,[8],inactive
same,AC50,[9],21.3 µM (active)
same,AC50,[11],24.8 µM (active)
same,AC50,[12],20.2 µM (active)
CCCCN1C(=O)[C@@H]([C@H](O)C2CCCCC2)NC(=O)C12CCN(Cc1ccc(Oc3ccc(C(=O)O)cc3)cc1)CC2,outcome,[1],inactive
same,outcome,[4],inactive
same,AC50,[5],2.26 µM (active)
same,AC50,[10],2.14 µM (active)
same,outcome,[6],inactive
CC(=O)c1ccccc1,outcome,[1],inactive
same,outcome,[6],inactive
CCCCCOC(C)=O,outcome,[1],inactive
same,outcome,[6],inactive
OCc1c[nH]c2ccccc12,outcome,[3],inactive
Cc1nc(-c2ccccn2)ncc1C(=O)Nn1cc(C)c2cc(F)ccc21,outcome,[1],inactive
same,outcome,[4],inactive
same,outcome,[5],inactive
same,outcome,[10],inactive
same,AC50,[3],75.8 µM (active)
same,outcome,[6],inactive
CCCCCCCCCCCCCCO,outcome,[1],inactive
same,outcome,[3],inactive
NC(=O)NN=Cc1ccc([N+](=O)[O-])o1,outcome,[1],inactive
same,outcome,[4],inactive
same,outcome,[5],inactive
same,AC50,[10],2.42 µM (active)
Nc1ccn([C@@H]2O[C@H](CO)[C@@H](O)[C@@H]2O)c(=O)n1,outcome,[1],inactive
same,AC50,[4],0.235 µM (active)
same,AC50,[5],0.142 µM (active)
same,AC50,[10],0.203 µM (active)
same,AC50,[3],1.43 µM (active)
Cn1c(=O)c2[nH]cnc2n(C)c1=O,outcome,[1],inactive
same,outcome,[4],inactive
same,outcome,[5],inactive
C[C@]12C=CC(=O)C=C1CC[C@H]1[C@@H]3C[C@@H](O)[C@](O)(C(=O)CO)[C@@]3(C)C[C@H](O)[C@@]12F,outcome,[1],inactive
same,outcome,[4],inactive
same,outcome,[5],inactive
same,outcome,[3],inactive
same,AC50,[6],0.00064 µM (active)
CNC(C)=O,outcome,[1],inactive
same,outcome,[6],inactive
CCCCCCOC(=O)CC(CC(=O)OCCCCCC)(OC(=O)CCC)C(=O)OCCCCCC,outcome,[1],inactive
same,outcome,[6],inactive
